Bioassay records: PubChem BioAssay, several laboratories
AI-2 QS mod: Vibrio harveyi AI-2 quorum sensing modulation | Vibrio harveyi JMH597 AI-2 luminescence/OD600 ratio, 9 h; hits give low values; strain lacks LuxN and CqsS sensors; 0 = neutral-control median | activity change, % at 7.5 µM | actives 0.4% (n = 300,000); in the data active = activity change below about -75%, passing the limit was not always enough; inconclusive = no clear call, values can overlap the other calls;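 note: luminescence divided by OD600 gain over 9 h not by final OD600 alone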
PHOSPHO1 block: PHOSPHO1 (human) inhibition; inhibition, % at 13.3 µM; actives 1.1% (n = 290,000); recombinant PHOSPHO1, absorbance phosphatase assay; Q8TCT1; in the data active = inhibition above about 60%
Target sequence (Q8TCT1 whole entry, looked up): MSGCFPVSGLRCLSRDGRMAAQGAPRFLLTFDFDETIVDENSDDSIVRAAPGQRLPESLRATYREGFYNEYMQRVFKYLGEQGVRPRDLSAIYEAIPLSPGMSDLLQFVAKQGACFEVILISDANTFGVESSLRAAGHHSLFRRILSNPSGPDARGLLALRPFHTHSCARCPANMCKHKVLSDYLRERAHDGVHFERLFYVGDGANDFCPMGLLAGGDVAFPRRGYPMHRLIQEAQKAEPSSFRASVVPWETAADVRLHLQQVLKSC
PABP FP inh: blocks human PABP binding to poly(A) RNA; fluorescence polarization; calls only at 35 µM; actives 1% (n = 290,000);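 note: calls also rest on retests at 20 µM and on dose response follow-up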
eIF4H FP inh: inhibitors of RNA binding by human eIF4H. eIF4H fluorescence polarization binding assay. AID 2012. inhibition, % at 35 µM. actives 0.94% (n = 290,000). Q15056;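 note: calls also rest on retests at 20 µM and on dose response follow-up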
ABCB6 inh MLPCN: inhibitors of human ABC transporter ABCB6. Q9NP58. K562-ABCB6 porphyrin accumulation, flow cytometry, 1 h; hits give low values. fluorescence ratio to DMSO, % at 10 µM. actives 0.19% (n = 360,000). AID 602162;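 active = fluorescence ratio to DMSO below 75%, the collection mean minus 3 SD; inconclusive = too few cells collected in the well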;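 note: signal is porphyrin accumulated inside mitochondria; lower ratio means ABCB6 inhibition with less porphyrin fluorescence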
PABP1 MLLE inh: inhibitors of microRNA-mediated deadenylation, human PABP1 MLLE binding | P11940 | GST-MLLE / FITC-PAM2 fluorescence polarization | inhibition, % at 20 µM | actives 0.36% (n = 360,000) | AID 588489; in the data active = inhibition above about 35%, passing the limit was not always enough
Large screens that a line does not name were inactive. Hits are enriched below; roughly 2.6% of the tested compounds scored in any of these assays. Unless noted, the rule behind the calls is not given here.

O=C1NC[C@@H](CCCCN2C[C@H](Cc3ccc(O)cc3)N(CCC3CCCCC3)C(=O)C2=O)N(CCC2CCCCC2)C1=O	none (no result: AI-2 QS mod, PHOSPHO1 block, PABP FP inh, eIF4H FP inh, PABP1 MLLE inh)
O=C(CSc1nccn1-c1cccc(Cl)c1)NO	none
Cc1cccc(OCc2nnc(SCC(=O)c3cccs3)n2C)c1C	PHOSPHO1 block 76
N#Cc1c(-c2ccco2)cc(-c2ccccc2)[nH]c1=O	PABP FP inh active, eIF4H FP inh inconclusive
CCCC(=O)Nc1cccc2c1CCCC2	none
CC1(C)c2ccccc2N2CCC(=O)NC21/C=C/c1ccco1 (centres undefined)	PABP FP inh active, eIF4H FP inh inconclusive
Cc1c(N=Nc2c(-c3ccc([N+](=O)[O-])cc3)[nH]n(C(N)=S)c2=O)cccc1[N+](=O)[O-]	PABP FP inh active, eIF4H FP inh inconclusive, PABP1 MLLE inh 41 (no result: AI-2 QS mod)
CC(=O)C1=C(C)Nc2cc(C(F)(F)F)ccc2S1	PHOSPHO1 block 96.2
C/C(=N\NC(=S)NCCc1ccccc1)c1ccc(O)cc1O	PABP1 MLLE inh 40
Oc1c(C(c2cccs2)N2CCN(c3ccccc3)CC2)ccc2cccnc12 (centres undefined)	PHOSPHO1 block 69 (no result: AI-2 QS mod, ABCB6 inh MLPCN, PABP1 MLLE inh)
CCOC(=O)c1[nH]c2ccc(OC)cc2c1NC(=O)c1ccc2c(c1)OCO2	none
O=C(CSc1ccsc1[N+](=O)[O-])N1CCN(c2ccc(Cl)cc2)CC1	PABP FP inh active, eIF4H FP inh 77
CCCCCCCCN1C(=O)[C@H](CC(=O)NCc2ccc(OC)c(OC)c2)C[C@@]2(C(=O)OCC)CCCC=C12	none (no result: AI-2 QS mod, PHOSPHO1 block, PABP FP inh, eIF4H FP inh, PABP1 MLLE inh)
CCOC(=O)c1c(C)nsc1NC(=O)C1(C)CCN1C(=O)CC (centres undefined)	none (no result: AI-2 QS mod, PHOSPHO1 block, PABP FP inh, eIF4H FP inh)
COc1ccc(C(=O)NNC(=S)NC(=O)c2cccs2)cc1	AI-2 QS mod -81.5
NS(=O)(=O)c1ccc(NC(=O)COC(=O)c2ccc3c(c2)OCCO3)cc1	PABP FP inh active, eIF4H FP inh active
C[C@H]1c2cccc(O)c2C(O)=C2C(=O)C3(O)C(O)=C(C(N)=O)C(=O)[C@@H](N(C)C)[C@@H]3[C@@H](O)[C@@H]21 (some centres undefined)	none (no result: AI-2 QS mod, PHOSPHO1 block, PABP FP inh, eIF4H FP inh)
CN1CCn2cnc(C(=O)NCCCCCNC(=O)OC(C)(C)C)c2C1=O	none (no result: AI-2 QS mod, PHOSPHO1 block, PABP FP inh, eIF4H FP inh)
CCN1C(=O)[C@H]2[C@H]3CN=C(SCC(=O)c4ccccc4)N3[C@@](C)(C(=O)OC)[C@H]2C1=O	PABP1 MLLE inh 45 (no result: AI-2 QS mod, PHOSPHO1 block, PABP FP inh, eIF4H FP inh)
Cc1ccc(S(=O)(=O)N2C[C@H]3C(=O)C[C@@H](c4ccccc4)N(S(=O)(=O)c4ccc(Br)cc4)[C@H]3C[C@H]2c2ccccc2)cc1	none (no result: AI-2 QS mod, PHOSPHO1 block, PABP FP inh, eIF4H FP inh)
COc1ccc(C2CC(=O)N3CN(c4ccc(C)c(Cl)c4)CSC3=C2C#N)cc1OC (centres undefined)	PHOSPHO1 block 81
COCCCN1C(=O)C(CC(=O)NCc2cccs2)CC(C(=O)N2CCCCCC2)=C1C (centres undefined)	none (no result: AI-2 QS mod, PHOSPHO1 block, PABP FP inh, eIF4H FP inh, PABP1 MLLE inh)
Cc1cccc(-c2cccc(NC(=O)C3CCCN(Cc4cccnc4)C3)c2)c1 (centres undefined)	PHOSPHO1 block 61
Cc1cccc(NS(=O)(=O)c2cccs2)c1	none
CCCS(=O)(=O)c1c(S(=O)(=O)CCC)c2ccc(C(N)=O)cn2c1C(=O)OC	none
COc1ccc(C2NC3=C(CCC3)C3(C#N)C4(N=C(N)C23C#N)OCCO4)cc1 (centres undefined)	PABP FP inh active, eIF4H FP inh 72
O=C(CSc1nnc(-c2ccc(OC(F)F)cc2)o1)NC(=O)NCc1ccco1	PHOSPHO1 block 74, eIF4H FP inh 66
CCc1ccc(OCC(=O)Nc2cccc3c2CCCC3)cc1	PABP FP inh active, eIF4H FP inh inconclusive
CC1(C2CC2)NC(=O)N(CC(=O)Nc2ccc(SC(F)F)cc2)C1=O (centres undefined)	none (no result: AI-2 QS mod, PHOSPHO1 block, PABP FP inh, eIF4H FP inh)
COCCCn1cc(CN2CC(N3CCSCC3)CS2(=O)=O)nn1 (centres undefined)	none (no result: AI-2 QS mod, PHOSPHO1 block, PABP FP inh, eIF4H FP inh, PABP1 MLLE inh)
Cc1nc2ccc(S(=O)(=O)CCC(=O)NCc3ccc(Cl)cc3)cc2s1	none (no result: AI-2 QS mod, PHOSPHO1 block, PABP FP inh, eIF4H FP inh)
CCC(C)Nc1nnnc2c1sc1nc3c(cc12)COC(C)(C)C3 (centres undefined)	eIF4H FP inh 85.3
CCOC(=O)c1c(S(=O)(=O)N2CCCC(C(=O)Nc3ccc(C)cn3)C2)c(C)n(C)c1C (centres undefined)	PHOSPHO1 block 64 (no result: PABP FP inh, eIF4H FP inh)
Cc1cc(C)c2nc(N3C(=O)C(O)=C(C(=O)c4ccco4)C3c3ccco3)sc2c1 (centres undefined)	eIF4H FP inh 65.5
S=C(NCc1ccco1)Nc1cc(-c2ccccc2)[nH]n1	AI-2 QS mod -81.5
CC(C)c1cc(Cn2c3ccccc3c(=O)n2C(C)C)on1	none (no result: AI-2 QS mod, PHOSPHO1 block, PABP FP inh, eIF4H FP inh)
COCCSc1ccccc1C(=O)Nc1cc([N+](=O)[O-])ccc1OC	none
O=C(CSc1nncc2ccccc12)N1CCOCC1	PABP1 MLLE inh 42
Cn1ccnc1Sc1nc2ccccc2nc1NS(=O)(=O)c1ccccc1	PHOSPHO1 block 73.4, PABP FP inh inconclusive, eIF4H FP inh inconclusive
CC(=O)NC(c1ccccc1)c1nc(-c2csc3ccccc23)cs1 (centres undefined)	none (no result: AI-2 QS mod, PHOSPHO1 block, PABP FP inh, eIF4H FP inh)
CCN(CC)c1ccc(/C=N/Nc2ccccc2)c(O)c1	PHOSPHO1 block 91
O=C(C1CCCN(Cc2cccnc2)C1)N1CCCCC1 (centres undefined)	none
CCN(CC(=O)Nc1c(F)cccc1F)C(=O)C1CC(=O)N(c2ccccc2OC)C1 (centres undefined)	PABP FP inh active
Cc1nc(C(F)(F)F)ccc1C(=O)N1CCC1(C)C(=O)Nc1ccc2c(c1)OCO2 (centres undefined)	none (no result: AI-2 QS mod, PHOSPHO1 block, PABP FP inh, eIF4H FP inh)
Cc1c(C(=O)O)sc2nc(SCC(=O)Nc3ccc(S(=O)(=O)NCCCC(=O)O)cc3)[nH]c(=O)c12	eIF4H FP inh 1.1
O=c1ccn([C@@H]2O[C@H](CNCc3cccc4c3sc3ccccc34)[C@@H](O)[C@H]2O)c(=O)[nH]1	none (no result: AI-2 QS mod, PHOSPHO1 block, PABP FP inh, eIF4H FP inh)
CCOC(=O)C1=C(C)Nc2sc(C(=O)c3ccc(F)cc3)c(N)c2C1c1ccc(C(=O)OC)cc1 (centres undefined)	none
O=C(CCS(=O)(=O)c1cccs1)N1CCCC1	PHOSPHO1 block 64
C=CCNc1sc(C(=O)c2ccc(Br)s2)c(N)c1C#N	PHOSPHO1 block 82
Clc1ccc(OCCCCSc2ncccn2)cc1	PABP1 MLLE inh 38
CC[n+]1c(/C=C2\C=C(C)CC(C)C2)sc2ccccc21 (centres undefined)	PHOSPHO1 block 102
COc1ccc(NC(=O)CSc2ccc([N+](=O)[O-])cc2)cc1S(=O)(=O)N1CCOCC1	PABP1 MLLE inh 40.6 (no result: AI-2 QS mod, PHOSPHO1 block, PABP FP inh, eIF4H FP inh)
Cc1cc(NC(=O)CSc2nccn2-c2cccc(Cl)c2)no1	PABP1 MLLE inh 69
COCCN1CN(S(=O)(=O)c2ccc(Cl)cc2)c2nc3ccccc3nc21	none
Cc1ccc(-c2nc3ncccn3c2NC2CCCCC2)o1	PABP FP inh active, eIF4H FP inh 53.5
COc1ccc2c(c1)c(C(=O)CNc1nc(C)cs1)c(C)n2C	PHOSPHO1 block 81
CNCc1nc2ccccc2[nH]1	none
O=C(O)c1ccc(N2CCOCC2)c(N2C(=O)C3C4C=CC(C4)C3C2=O)c1 (centres undefined)	PHOSPHO1 block 62
COc1cccc(C(=O)NCc2n[nH]c(=S)n2-c2cccc(C)c2)c1	PHOSPHO1 block 87
